The source of these data is publication PMC5540273 (PLoS ONE, 2017).
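Note: KINOMEscan kinase panel screen.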

This test relates to T1, DRAK2.
T1 construct: gene STK17B
As to conditions: concentration: 1 μM, replicates: in singlicate; n = 1.
Regarding `CN1C(=O)C(Nc2cc(Cl)c(O)c(Cl)c2)=C(c2ccc(Cl)cc2)C1=O` [SB-404321], the “%Inh” value was 0%. Turning to `CCC(=O)c1c(-c2ccccc2)c2cc(Cl)ccc2c(=O)n1Cc1cc(C(=O)NC2CC2)n(C)n1`, the “%Inh” value came to 3%. The same measure for `COc1cccc(C2=C(Nc3cccc(C(=O)O)c3)C(=O)NC2=O)c1` [SB-390770]: 0%; for `O=C(Nc1ccc2c(c1)OCO2)NC1CCN(c2ccnc(NCc3ccc(F)cc3)n2)CC1` [GSK1379859]: 0%. With `COc1cc2nccc(Nc3cccc(Oc4ccccc4)c3)c2cc1OC.Cl` [GW284543], the “%Inh” value is 26%. On to `COc1cc(Nc2nccc(N3CCC(NC(=O)C(C)c4ccc(Cl)cc4)C3)n2)cc(OC)c1OC` (stereo not drawn) [GSK1379757], for which the “%Inh” value turned out to be 0%. For `Cc1ccccc1COc1cc(-n2cnc3cc(Cl)ccc32)sc1C(N)=O` [GW813349], the “%Inh” value stood at 1%. For `CCC(=O)c1c(-c2ccccc2)c2cc(Cl)ccc2c(=O)n1Cc1cc(S(C)(=O)=O)n(CCC(C)(C)O)n1`, the “%Inh” value is on record as 2%. With `Cc1nn2c(=O)cc(N3CCOCC3)nc2n1Cc1cccc(Cl)c1Cl` [GSK2342769], the “%Inh” value is listed as 0%. Take `COc1ccc(Nc2nccc(N3CCC(NS(=O)(=O)c4ccc(NC(C)=O)cc4)C3)n2)cc1` (stereo not drawn) [GSK1379729]: the “%Inh” value stood at 4%. In the case of `Cc1cccc(-c2nc(Nc3ccc4c(cnn4C)c3)c3ccccc3n2)n1` [GW876731], the “%Inh” value came to 3%. As to `C[C@@H]1CC[C@H](C(=O)NC2CCCCC2)CN1c1cc(-c2ccc3c(N)n[nH]c3c2)nc(N)n1` [GSK2291363], the “%Inh” value came out at 0%.
